Compounds without any hit were thinned out: in the full panel of roughly 83,000, 20% have a hit.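 Treatment: one concentration, 48 hours, 96-well format. Scoring: percent growth, with anything below 10 considered active.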 Active and inactive are the calls of the source.

The subject of this assay is NCI-H322M lung. Nature of the assay: NCI-60 one-dose screen, 48 h (100 = growth as untreated, 0 = no growth, -100 = all killed). The note with it: 10 µM unless noted.
With `CCOc1cc2ncc(C#N)c(Nc3ccc(F)c(Cl)c3)c2cc1NC(=O)/C=C/CN(C)C`, the growth is 0.98% (active).
For `CCN(CC)CCNC(=O)c1c(C)[nH]c(/C=C2\C(=O)Nc3ccc(F)cc32)c1C`, the growth is 31.4% (inactive).
The value for `COc1ccc2c(CCC(c3ccccc3)c3ccccc3)c3[n+](cc2c1OC)CCc1cc2c(cc1-3)OCO2` was 33.1% (inactive).
The value for `C[C@@H](Oc1cc(-n2cnc3ccc(CN4CCN(C)CC4)cc32)sc1C(N)=O)c1ccccc1C(F)(F)F` was 63.8% (inactive).
The value for `CC(C)=CCc1cc2c(cc1O)C1=C(C(=O)C3=C(NCCS3(=O)=O)C1=O)C(C=C(C)C)O2` (stereo not drawn) was 11.4% (inactive); that for `CC(N)C(Cc1ccc(Cl)cc1)c1ccc(Cl)cc1` (stereo not drawn) was 83.4% (inactive); that for `Clc1nc(Cl)c2ncn(CC#CCn3cnc4c(Cl)nc(Cl)nc43)c2n1` was 46.6% (inactive).
For `O=C(Cc1ccc(-c2ccc(OCCN3CCOCC3)cc2)cn1)NCc1ccccc1`, the growth was 33.1% (inactive).
On to `Cc1nc(NC(=O)N2CCC[C@H]2C(N)=O)sc1-c1ccnc(C(C)(C)C(F)(F)F)c1`, for which the growth was 6.7% (active).
The result for `COc1ccc2c(CCCc3ccc(Cl)cc3Cl)c3[n+](cc2c1OC)CCc1cc2c(cc1-3)OCO2` reads 35.9% (inactive); that for `Cc1c(Cn2c(C)nc3c(C(=O)O)cc(N4CCOCC4)cc32)cccc1C(F)(F)F`, 98.8% (inactive).
The value for `COc1cc2nccc(Oc3ccc(NC(=O)C4(C(=O)Nc5ccc(F)cc5)CC4)cc3)c2cc1OC` was 12.1% (inactive); that for `C=CCCCC(=O)CCC(=O)OCC1O[C@@H](O[C@@H]2C(O)[C@@H](OC(C)=O)C(C)O[C@H]2O[C@H](CC=C)CCCCC)C(O)[C@@H](OC(=O)/C(C)=C/C)[C@@H]1OC(=O)/C=C/c1ccccc1` (stereo partly drawn) was 39.6% (inactive).
